From PubChem BioAssay come the findings set out here.

What is called inhibition is the relative decrease from the control value, in per cent.

Assay [1] can be described thus: inhibitors of TNFa-induced NFkB p65 translocation, primary screen, imaging, HUVEC, MLSMR starter and 10KST1 sets (AID 438).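 Also: compound added about 3h40 before a 20 min TNFalpha stimulation.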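 As to inhibition: signal is the nuclear over cytoplasmic p65 intensity ratio per well.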 The conditions noted are these: HUVEC TNFa-induced p65 nuclear translocation; cell count: measured here: nuclei count (cytotoxicity indicator), at 2.08 µM; inhibition: at 2 µM, stronger effect = higher value, 0% TNFa-plus-vehicle, 100% no-TNFa wells.
A short description of assay [2]: inhibitors of mutant huntingtin aggregation, primary screen, imaging, exon1htt(103Q)mCFP cells, high-content imaging (AID 483;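 active = visual image review flags a hit and inhibition of aggregation exceeds 20%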;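 also: compound exposure lasted 3 days before fixation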;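 as to nuclei count: percent of the per-plate median nuclei count of sample wells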). The conditions noted are these: exon1htt(103Q)mCFP cell line, aggregate imaging, at 2 µM; inhibition of aggregation: stronger effect = higher value; nuclei count: measured here: cell count, toxicity.
Assay [3] can be described thus: inhibitors of E-selectin induction by TNFa, primary screen, imaging, HUVEC, immunofluorescence, MLSMR starter and 10KST1 sets (AID 487;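 active = visually confirmed hit in the image check and inhibition above 20%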;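 as to inhibition: signal is fraction of cell area covered by stained E-selectin grains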;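 as to nuclei count: 100% = median nuclei count of all wells on the same plate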). As to conditions: HUVEC TNFalpha-induced E-selectin immunofluorescence imaging, at 2 µM; inhibition: stronger effect = higher value; nuclei count: measured here: cell number, toxicity.
In assay [4] the target is Voltage-gated potassium channel subunit beta-2 (Rattus norvegicus) (UniProt P62483). The experiment in a line: KvBeta enzyme negative modulators, primary screen, biochemical, NADPH fluorescence (AID 622;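 active = fluorescence slope higher than the sample average by over 3 SD, cut at about -0.22 in these data, passing the limit was not always enough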;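 also: slope of raw intensity against log time taken from 70 to 1610 s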). The conditions noted are these: recombinant KvBeta, 4-cyanobenzaldehyde reduction, at 10 µM, stronger effect = higher value.
Sequence of Voltage-gated potassium channel subunit beta-2 (Rattus norvegicus) (P62483 whole entry, looked up): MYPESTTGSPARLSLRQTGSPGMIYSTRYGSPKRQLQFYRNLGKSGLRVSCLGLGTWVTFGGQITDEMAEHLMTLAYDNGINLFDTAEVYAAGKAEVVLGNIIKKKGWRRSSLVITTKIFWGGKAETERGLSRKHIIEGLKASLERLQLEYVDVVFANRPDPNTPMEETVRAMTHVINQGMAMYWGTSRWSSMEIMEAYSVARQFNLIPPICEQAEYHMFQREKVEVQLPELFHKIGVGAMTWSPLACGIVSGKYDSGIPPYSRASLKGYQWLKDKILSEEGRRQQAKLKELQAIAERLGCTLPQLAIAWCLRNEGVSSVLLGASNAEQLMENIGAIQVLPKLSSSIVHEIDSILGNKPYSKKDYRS
For assay [5] the target is unchanged. Kind of assay: KvBeta positive modulators, primary screen, biochemical, NADPH fluorescence (AID 623;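 active = NADPH fluorescence slope more negative than the mean of all samples by about 3 SD, 99.7% confidence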;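 also: fluorescence intensity change per second fitted from 20 to 320 s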). As to conditions: Recombinant KvBeta, NADPH fluorescence decrease slope, 10 min; at 10 µM; stronger effect = lower value.
Assay [6] has as its target Alpha-2C adrenergic receptor (Homo sapiens) (UniProt P18825). Kind of assay: modulators of alpha2C/GIRK thallium flux, primary screen, cell-based, HEK293 alpha2C/GIRK1/2 (AID 624;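 active = fluorescence slope after compound addition differing from the mean of all screened samples at 99.7% confidence, in either direction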;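 also: slope of fluorescence ratio to pre-addition baseline per second over 15 to 24 s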). As to conditions: thallium flux BTC fluorescence, at 10 µM, actives lie on both sides.
Assay [7] can be described thus: inhibitors of Sendai virus-induced IRF3 signaling, primary screen, TLR/RLR signaling modifier project, cell-based, Sendai virus stimulus, luciferase, 10K MLSCN set (AID 602276;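 active = inhibition at or above 50% at 10 µM; inactive = inhibition below 50%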;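 also: firefly luciferase from ISG56 promoter only with Renilla not read in this screen; 0% = Sendai virus plus DMSO and 100% = medium plus DMSO without virus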). The conditions noted are these: HEK293 RL24 IRF3 luciferase reporter, at 10 µM, stronger effect = higher value. (In a reporter assay the amount or activity of a reporter protein is the signal.)
Assay [8] in a line: inhibitors of poly I:C-induced TLR3 signaling, primary screen, cell-based, poly I:C stimulus, luciferase, 10K MLSCN set (AID 602277;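 active = inhibition of the reporter signal at or above 50%; inactive = inhibition below 50%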). The conditions noted are these: HEK293-TLR3 RL24 IRF3 luciferase reporter, at 10 µM, stronger effect = higher value.

Active and inactive are the calls of the source.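 The calls were made as follows, unless noted: active = inhibition above 20% together with a positive visual image hit; inconclusive = visual image hit but inhibition not above 20%; inactive = no visual image hit.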

Sequence of Alpha-2C adrenergic receptor (Homo sapiens) (P18825 whole entry, looked up): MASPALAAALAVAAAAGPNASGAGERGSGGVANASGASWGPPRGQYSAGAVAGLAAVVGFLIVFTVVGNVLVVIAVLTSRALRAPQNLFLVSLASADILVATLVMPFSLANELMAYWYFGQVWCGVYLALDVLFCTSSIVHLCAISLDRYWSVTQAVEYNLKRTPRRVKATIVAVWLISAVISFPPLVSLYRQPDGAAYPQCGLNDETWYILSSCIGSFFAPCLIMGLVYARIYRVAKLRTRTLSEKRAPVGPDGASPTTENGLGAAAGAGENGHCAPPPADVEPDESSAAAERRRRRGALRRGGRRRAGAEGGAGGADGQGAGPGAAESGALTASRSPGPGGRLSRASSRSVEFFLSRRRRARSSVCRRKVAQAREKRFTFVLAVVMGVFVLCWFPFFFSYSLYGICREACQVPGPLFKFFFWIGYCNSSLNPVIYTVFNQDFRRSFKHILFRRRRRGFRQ

On to `COc1ccc(S(=O)(=O)C(C#N)c2nc3ccccc3nc2N2CCCC(C)C2)cc1` (centres undefined), for which the cell count in assay [1] was found to be 714. In addition, the inhibition is -5% (inactive) in assay [1], 16% (inactive) in assay [3], 13% (inactive) in assay [7] and 0.928% (inactive) in assay [8]. In addition, the inhibition of aggregation in assay [2] is -12.7% (inactive). Further, the nuclei count in assay [2] worked out at 92.2%; in assay [3], 113%. Moreover, the fluorescence slope in assay [4] was -0.417 (inactive). Further, in assay [5], the NADPH fluorescence slope is 7.1e-06 (inactive). Also, the slope in assay [6] was 0.00445 (inactive).
`c1ccc(-n2ncc3c(NC4CCCCCC4)ncnc32)cc1`: the cell count in assay [1] is 691. In addition, the inhibition in assay [1] is -0.3% (inactive); in assay [3], -56.3% (inactive); in assay [7], -49.7% (inactive); in assay [8], -136% (inactive). The inhibition of aggregation in assay [2] was 3.1% (inactive). The figures for the nuclei count in assay [2] and in assay [3] were 115% and 122%, respectively. For the same compound, the fluorescence slope in assay [4] was -0.547 (inactive). The NADPH fluorescence slope in assay [5] was -1.1e-06 (inactive). Also, the slope in assay [6] is 0.007 (inactive).
As for `c1ccc(-c2oc3ncnc(NCCN4CCOCC4)c3c2-c2ccccc2)cc1`, in assay [1], the cell count was found to be 365. The inhibition in assay [1] was -11.4% (inactive); in assay [3], -121% (inactive); in assay [7], 13.9% (inactive); in assay [8], 16% (inactive). The inhibition of aggregation in assay [2] was -1.8% (inactive). Besides, the nuclei count in assay [2] was 102%; in assay [3], 106%. Also, the fluorescence slope in assay [4] is -0.512 (inactive). In addition, in assay [5], the NADPH fluorescence slope was -8.4e-05 (inactive). Also, the slope in assay [6] was 0.00536 (inactive).
As for `CC(NC(=O)c1cc2c(=O)n(C)c3ccccc3c2n1C)c1ccc2c(c1)OCCO2` (centres undefined), in assay [1], the cell count worked out at 798. Also, the inhibition in assay [1] was -4.4% (inactive); in assay [3], -41.1% (inactive); in assay [7], 4.73% (inactive); in assay [8] it was 4.98% (inactive). Besides, the inhibition of aggregation in assay [2] is 3.3% (inactive). In addition, the values for the nuclei count in assay [2] and in assay [3] were 139% and 107%, respectively. The fluorescence slope in assay [4] is -0.623 (inactive). Moreover, in assay [5], the NADPH fluorescence slope was -2.2e-05 (inactive). Moreover, in assay [6], the slope was 0.00677 (inactive).
As for `COc1ccc(OC)c(Nc2ncnc3c2cnn3-c2ccccc2)c1`, the cell count in assay [1] amounted to 334. For the same compound, the inhibition was -6.5% (inactive) in assay [1], -26.3% (inactive) in assay [3], -14.3% (inactive) in assay [7] and -62.3% (inactive) in assay [8]. Also, the inhibition of aggregation in assay [2] is -6.7% (inactive). Also, the figures for the nuclei count in assay [2] and in assay [3] were 111% and 113%, respectively. Moreover, in assay [4], the fluorescence slope is -0.4 (inactive). Moreover, the NADPH fluorescence slope in assay [5] is -2.9e-05 (inactive). For the same compound, the slope in assay [6] was 0.00524 (inactive).
As to `CCc1[nH]nc2c1C1(CCN(C(=O)OCc3ccccc3)CC1)C(C#N)=C(N)O2`, the cell count in assay [1] amounted to 823. Also, the inhibition in assay [1] was 0.6% (inactive); in assay [3] it was -28.9% (inactive); in assay [7], 17.6% (inactive); in assay [8], 13.6% (inactive). Also, the inhibition of aggregation in assay [2] was 12.7% (inactive). For the same compound, the nuclei count stood at 114% in assay [2] and 124% in assay [3]. Besides, the fluorescence slope in assay [4] was -0.494 (inactive). Further, in assay [5], the NADPH fluorescence slope is -4.5e-05 (inactive). Also, in assay [6], the slope was 0.00458 (inactive).
For `O=C(CN1C(=O)CCSc2ccccc21)Nc1ccccc1`, the cell count in assay [1] stood at 854. The inhibition in assay [1] was -4.1% (inactive); in assay [3], -140% (inactive); in assay [7], -3.3% (inactive); in assay [8], 7.46% (inactive). For the same compound, in assay [2], the inhibition of aggregation was -19.8% (inactive). For the same compound, the nuclei count turned out to be 105% in assay [2] and 113% in assay [3]. In assay [4], the fluorescence slope is -0.447 (inactive). Besides, the NADPH fluorescence slope in assay [5] was -0.000395 (inactive). In addition, in assay [6], the slope is 0.00731 (inactive).
`CC(=O)Nc1c(C(=O)C2CC2)oc2ccccc12`: in assay [1], the cell count came to 514. For the same compound, the inhibition is 2.2% (inactive) in assay [1], -8.1% (inactive) in assay [3], -3.28% (inactive) in assay [7] and 2.69% (inactive) in assay [8]. In assay [2], the inhibition of aggregation was -10.5% (inactive). For the same compound, the nuclei count was determined as 102% in assay [2] and 117% in assay [3]. For the same compound, the fluorescence slope in assay [4] is -0.448 (inactive). Further, the NADPH fluorescence slope in assay [5] was -2.5e-05 (inactive). Besides, the slope in assay [6] is 0.00698 (inactive).
Take `Cc1ccc(-n2ncc3c(=O)n(CC(=O)NCc4ccco4)cnc32)cc1`: the cell count in assay [1] is 473. Besides, the inhibition in assay [1] was -7% (inactive); in assay [3] it was -72.1% (inactive); in assay [7] it was 21.7% (inactive); in assay [8], 20.3% (inactive). Moreover, in assay [2], the inhibition of aggregation was 9.4% (inactive). For the same compound, the nuclei count in assay [2] was 110%; in assay [3] it was 108%. For the same compound, the fluorescence slope in assay [4] is -0.485 (inactive). Besides, the NADPH fluorescence slope in assay [5] was -0.000156 (inactive). In addition, the slope in assay [6] was 0.00543 (inactive).
On to `Cc1csc2nc(CNC(=O)c3ccco3)cn12`, for which, in assay [1], the cell count is 518. The inhibition in assay [1] is -8.8% (inactive); in assay [3] it was -27.7% (inactive); in assay [7], -23.7% (inactive); in assay [8] it was -70.6% (inactive). In addition, in assay [2], the inhibition of aggregation was -5.9% (inactive). Besides, the nuclei count in assay [2] stood at 90.4%; in assay [3], 71%. Moreover, in assay [4], the fluorescence slope was -0.511 (inactive). Moreover, the NADPH fluorescence slope in assay [5] is -5.4e-05 (inactive). For the same compound, the slope in assay [6] was 0.00553 (inactive).
With `Cc1ccc(-c2noc(-c3ccccc3C(=O)NCC3CCCO3)n2)cc1` (centres undefined), in assay [1], the cell count is 763. In addition, the inhibition in assay [1] is 2% (inactive); in assay [3] it was 8.3% (inactive); in assay [7], -20% (inactive); in assay [8], -30.1% (inactive). Also, the inhibition of aggregation in assay [2] is -9% (inactive). Moreover, the results for the nuclei count in assay [2] and in assay [3] were 110% and 106%, respectively. In assay [4], the fluorescence slope is -0.442 (inactive). The NADPH fluorescence slope in assay [5] is 5.9e-05 (inactive). Further, the slope in assay [6] is 0.00648 (inactive).
On to `Cc1cc(C)c2c(n1)nn1c(C3CC3)cc(C(F)(F)F)nc21`, for which the cell count in assay [1] worked out at 631. The inhibition was -2% (inactive) in assay [1], -11.4% (inactive) in assay [3], 8.22% (inactive) in assay [7] and 17.3% (inactive) in assay [8]. Further, in assay [2], the inhibition of aggregation was 1.3% (inactive). Also, the results for the nuclei count in assay [2] and in assay [3] were 92.2% and 123%, respectively. For the same compound, in assay [4], the fluorescence slope was -0.315 (inactive). For the same compound, the NADPH fluorescence slope in assay [5] was 2.7e-06 (inactive). Besides, in assay [6], the slope is 0.00594 (inactive).
For `CCCn1cc(C(CC(=O)O)C(=O)O)c2ccccc21` (centres undefined), the cell count in assay [1] was found to be 319. Besides, the inhibition is 0.2% (inactive) in assay [1], -112% (inactive) in assay [3], 13.9% (inactive) in assay [7] and 17.2% (inactive) in assay [8]. Also, the inhibition of aggregation in assay [2] was 11% (inactive). Further, the nuclei count in assay [2] was 97.5%; in assay [3], 126%. Moreover, in assay [4], the fluorescence slope is -0.399 (inactive). Further, the NADPH fluorescence slope in assay [5] is -3.1e-05 (inactive). Also, the slope in assay [6] was 0.00576 (inactive).
Take `COc1cc(NC(=O)CSCc2cnn(-c3ccccc3)c2-n2cccc2)cc(OC)c1`: the cell count in assay [1] worked out at 662. Also, the inhibition in assay [1] was 6.1% (inactive); in assay [3], -32% (inactive); in assay [7], 15.7% (inactive); in assay [8], 11.2% (inactive). Also, the inhibition of aggregation in assay [2] is 9.3% (inactive). Besides, the nuclei count was determined as 97.9% in assay [2] and 98.1% in assay [3]. In addition, the fluorescence slope in assay [4] is -0.315 (inactive). The NADPH fluorescence slope in assay [5] is -7.1e-05 (inactive). Moreover, the slope in assay [6] is 0.00868 (inactive).
